The source of these data is PubChem BioAssay AID1058 (Emory University Molecular Libraries Screening Center, 2008).

Entries with a potency or affinity are not part of this list. Calls of active or inactive are those of the source.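 How the source made its calls: active means fitted IC50 of 30 µM or less, with percent of control binding at that IC50 of 60 or less; inactive means the rest.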

In the assay the target is Mothers against decapentaplegic homolog 3 (Homo sapiens) (UniProt P84022). Description: blockers of Smad3 complex formation in lysate – cell lysate, secondary confirmation, chemiluminescent ELISA, HEK293 lysate, dose response (AID 1058). For orientation: An ELISA detects its analyte on a solid surface through an enzyme-linked reagent.
Mothers against decapentaplegic homolog 3 (Homo sapiens), sequence (P84022 whole entry, looked up): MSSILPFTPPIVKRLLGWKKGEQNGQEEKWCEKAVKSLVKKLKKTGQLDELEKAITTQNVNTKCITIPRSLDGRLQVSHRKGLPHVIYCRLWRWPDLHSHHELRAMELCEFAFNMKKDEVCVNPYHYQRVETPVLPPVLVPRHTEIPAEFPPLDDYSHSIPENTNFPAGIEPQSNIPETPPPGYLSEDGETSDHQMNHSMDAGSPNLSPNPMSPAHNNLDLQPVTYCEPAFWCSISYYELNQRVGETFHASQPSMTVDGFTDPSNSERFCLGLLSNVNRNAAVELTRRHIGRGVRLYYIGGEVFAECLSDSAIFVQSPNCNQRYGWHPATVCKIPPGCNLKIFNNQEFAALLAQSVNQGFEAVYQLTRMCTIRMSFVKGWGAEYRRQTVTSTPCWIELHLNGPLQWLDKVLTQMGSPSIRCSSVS

Turning to `Oc1cc2c(cc1C(c1ccc(F)cc1)N1CCOCC1)OCO2` (stereo unspecified), the molecule was classed as inactive.
